Source: PubChem BioAssay (National Center for Advancing Translational Sciences (NCATS))
Only some compounds are listed: those with a hit (about 2.3% of all), similar ones and a draw of the others.
JMJD2E inh – blocks human JMJD2E demethylase activity; JMJD2E catalytic domain, FDH-coupled NADH fluorescence (FDH is formaldehyde dehydrogenase); hit rate 1.6% among 230,000; AID 2147; Potency, µM (titrated, usually from 57.1 µM), for inactives: top-dose activity change, negative = inhibition, usual class: inhibitors; B2RXH2; active = well fitted inhibition curve with a large enough effect, not every such curve was filed as active; inconclusive = small, poorly fitted or top-dose-only effect, or another doubt; inactive = no such curve, though single readings can be large or run the other way;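 also: potency is read from the fitted curve at half-maximal effect; 0% = wells with enzyme and -100% = buffer wells without enzyme; nearly all actives have a fitted effect of over 50% in size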
Target sequence (B2RXH2 1-337 limits assumed): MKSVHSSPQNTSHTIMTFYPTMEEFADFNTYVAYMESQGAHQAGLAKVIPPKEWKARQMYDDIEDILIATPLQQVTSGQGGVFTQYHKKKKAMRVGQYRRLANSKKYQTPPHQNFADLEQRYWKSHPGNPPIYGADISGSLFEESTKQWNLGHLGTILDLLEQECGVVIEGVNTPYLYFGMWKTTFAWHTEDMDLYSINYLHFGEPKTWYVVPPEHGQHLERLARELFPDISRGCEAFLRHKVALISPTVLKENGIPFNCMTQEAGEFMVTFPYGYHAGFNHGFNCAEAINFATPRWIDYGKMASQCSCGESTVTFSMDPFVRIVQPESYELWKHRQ
VDR inh – inhibitors of human vitamin D receptor. AID 504847. Potency, µM, without a hit: max response, negative = inhibition, hits mostly inhibitors. VDR-SRC2-3 peptide fluorescence polarization, 2 h. P11473. hit rate 0.93% among 400,000; also: potency is read from the fitted curve at half-maximal effect; % is scaled to controls: 0 for no effect and ±100 for the full control effect
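Fluorescence polarization assay of small-molecule disruption of VDR binding to coregulator peptide SRC2-3. Compounds and controls pin-transferred, then read after 2 h incubation at ambient room temperature.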
HttQ103 aggreg – inhibitors of mutant huntingtin aggregate formation in PC12 cells. PC12 HttQ103-GFP aggregates, Acumen cytometry, 40 h. Potency, µM (series often up to 46.1 µM), for the others: at the highest dose activity change, negative = inhibition, actives largely listed as inhibitors. hit rate 1.1% among 220,000; also: potency is read from the fitted curve at half-maximal effect; % is scaled to controls: 0 for no effect and ±100 for the full control effect; nearly all actives have a fitted effect of over 60% in size
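Ecdysone-promoter PC12 model expressing HTT exon 1 Q103 fused to GFP, induced by tebufenozide at 100 nM final. Compounds titrated; aggregates sized 1–25 µm scored on a 488 nm laser cytometer.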
FBPA coupling cs – counter-screen for Giardia aldolase inhibitors: coupling enzyme system. coupling enzyme system counterscreen, AmpLite Red fluorescence. hit rate 0.67% among 290,000. activity change, negative = inhibition, % at 58.2 µM, hits read low; in the data active = activity change below about -30%; also: % is scaled to controls: 0 for no effect and ±100 for the full control effect
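Fluorescence at 525 nm excitation and 598 nm emission measured inhibition of the coupled detection system without aldolase. Compounds (at 57.5 uM final) were preincubated 10 min at room temperature with coupling enzyme reagent before a 20 min substrate/AmpLite Red step.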
RGS12 GoLoco inh – blocks human Gai1 binding to RGS12 GoLoco peptide, red readout | Potency, µM (titrated, usually from 61.6 µM), for the others: at the top dose activity, negative = inhibition, most hits filed as inhibitors | Gai1:RGS12 GoLoco peptide FP, rhodamine, 10 min | P63096 | hit rate 0.44% among 230,000; active = well fitted inhibition curve with a large enough effect, not every such curve was filed as active; inactive = no such curve, though single readings can be large or run the other way; also: potency is read from the fitted curve at half-maximal effect; % is scaled to controls: 0 for no effect and ±100 for the full control effect; nearly all actives have a fitted effect of over 30% in size
HTT ATP protect – protects HTT-Q103 PC12 cells, measured by ATP | PC12 HTT-Q103 induced, cytoprotection, ATP luminescence, 40 h | Potency, µM (highest dose often 56.4 µM), for inactives: cytoprotection (ATP increase), hits mostly activators | hit rate 0.14% among 230,000; also: potency is read from the fitted curve at half-maximal effect; % of control where 0% means no effect; nearly all actives have a fitted effect of over 45% in size
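Compounds were screened for protection of PC12 cells against cell death after tebufenozide induction (100 nM final) of mutant Huntingtin exon 1 (Q103) fused to GFP.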
VDR confirm – inhibits human vitamin D receptor, primary hit validation | shares compounds with VDR inh | VDR-coactivator inhibition assay, qHTS confirmation | Potency, µM, most hits filed as inhibitors | hit rate 89% among 840; also: potency is read from the fitted curve at half-maximal effect
VDR FP – blocks human VDR-coactivator binding in fluorescein assay. shares compounds with VDR inh. VDR-coactivator binding, fluorescein fluorescence polarization. Potency, µM (highest dose often 57.1 µM), without a hit: at the top dose activity change, negative = inhibition, usual class: inhibitors. hit rate 48% among 840; also: potency is read from the fitted curve at half-maximal effect
VDR bla reporter – inhibits human VDR in beta-lactamase reporter cells. shares compounds with VDR inh. VDR beta-lactamase reporter cells, FRET ratio; cells co-treated with VDR agonist LG190178. Potency, µM (doses to about 46.1 µM), inactives show at the top dose activity change, negative = inhibition, hits mostly inhibitors. hit rate 23% among 840; also: potency is read from the fitted curve at half-maximal effect; % is scaled to controls: 0 for no effect and ±100 for the full control effect
VDR cytotox – cell toxicity, VDR inhibitor hit counter-screen | AID 602204 | cytotoxicity counter-screen, cell viability, qHTS | Potency, µM (doses to about 48.3 µM), inactives show at the highest dose activity change, negative = cytotoxicity, most hits filed as cytotoxic | hit rate 18% among 840 | shares compounds with VDR inh;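 also: potency is read from the fitted curve at half-maximal effect; plate controls were DMSO for no effect and high-concentration cycloheximide for full effect; nearly all actives have a fitted effect of over 75% in size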
Active calls of the source: *; ? = inconclusive; / = not tested or not shown; [ ] = remark or other dose. Unless noted, calls follow the shape of the dose curve; as a rule, active = well fitted curve in the direction sought with a large enough effect; inconclusive = small, poorly fitted or top-dose-only effect, or another doubt; inactive = no such curve, though single readings can be large; an effect the other way counts as inactive or inconclusive.

SMILES	JMJD2E inh	VDR inh	HttQ103 aggreg	FBPA coupling cs	RGS12 GoLoco inh	HTT ATP protect	VDR confirm	VDR FP	VDR bla reporter	VDR cytotox
COc1cc(N/N=C/c2ccc(N(C)C)cc2)ncn1	?	-7%	6%[9.22 µM]	2	19%	-52%[10 µM]	/	/	/	/
O=C(O)CN1C(=O)/C(=C\c2ccccc2OCc2ccc(Cl)cc2)SC1=S	/	?	/	15	/	/	/	/	/	/
O=C(COC(=O)C(O)c1ccccc1)NC12CC3CC(CC(C3)C1)C2 (stereo unspecified)	5%	-2%	4%	2	-1%	3%[10 µM]	/	/	/	/
COc1cc(/C=N/NC(=O)CCC(=O)NCc2ccccc2)cc(OC)c1OC	-13%	-24%	-4%	-1	-1%	/	/	/	/	/
Nc1c(O)ccc2c1C(=O)c1ccccc1C2=O	1%	-22%	3%	-8	116%	-2%[10 µM]	/	/	/	/
Cc1cc(C)c(C#N)c(=N)o1	?	45µM*	15%	0	22µM*	2%	?	?	-21%	4%
Cc1cc(=O)oc2c(CN3CCCC3)c(O)c(Cl)cc12	/	-2%	/	2	/	/	/	/	/	/
O=C(CCS(=O)(=O)c1nc(-c2cccs2)cc(C(F)(F)F)n1)Nc1ccc(Br)cc1	/	14µM*	/	/	/	/	3.5*	4µM*	?	?
Cc1ccc(CS(=O)(=O)c2ncc(Cl)c(C(=O)Nc3nnc(C(C)C)s3)n2)cc1	/	13µM*	/	10	/	/	6.7*	3.2µM*	9.2µM*	18µM*
O=C(NCc1ccc2c(c1)OCO2)c1nc(S(=O)(=O)Cc2ccccc2)ncc1Cl	/	22µM*	/	/	/	/	9.5*	?	18µM*	?
Cc1ccc(C=Nc2ccc(N(C)C)cc2)o1	13µM*	1µM*	-19%	-22	-4%	-39%	12*	39%	-1%	1%
Cc1cccc(OCCCC(=O)N2CCCCCC2)c1C	/	-5%	/	-2	/	/	/	/	/	/
CC(C)c1ccc(/C=C/c2[nH]c(=O)[nH]c(=O)c2[N+](=O)[O-])cc1	/	22µM*	/	15	/	/	3.8*	?	?	29%
COc1ccc(-c2cc(C(F)(F)F)nc(S(=O)(=O)CCCC(=O)Nc3cccc(O)c3)n2)cc1OC	-20%	?	?	0	1%	-174%	/	/	/	/
Cc1ccccc1-c1nnnn1C1CCS(=O)(=O)C1 (stereo unspecified)	2%	13%	31%	-1	18%	1%[10 µM]	/	/	/	/
CC(=O)Nc1sc(N/N=C\c2ccccc2F)nc1-c1cccs1	2%	50µM*	?	0	-8%	22%[10 µM]	2.4*	2.2µM*	29%	?
Cc1ccc(SC2=NS(=O)(=O)c3ccccc32)c(C)c1	/	35µM*	/	/	/	/	7.1*	8.9µM*	?	21µM*
Cc1ccc(/C=C2/SC(=O)NC2=S)o1	?	35µM*	-3%	-17	5µM*	-3%	24*	22µM*	27%	-23%
CCOC(=O)N1CCN(S(=O)(=O)c2ccc(C(=O)NNc3nc4c(C)cc(C)cc4s3)cc2)CC1	-2%	6%	-6%	-3	-17%	/	/	/	/	/
CCOc1ccc(-c2cc(C(=O)Oc3ccc(C#N)cc3)no2)cc1	/	14%	/	/	/	/	/	/	/	/
